Measurements as given in PubChem BioAssay (EPA / NIEHS).
“And” between values parts separate entries of the source, which are not always exact repeats. Equal values may be shown once. Records with an inconclusive call do not appear. Some compounds were tested as several samples or in several runs, with calls that do not always agree. The source made the active and inactive calls. Rule for the calls, unless noted: active = hit-call score of the fitted dose curve at least 0.9, where 1 is the maximum; inconclusive = response in the unintended direction; inactive = score below 0.9.

Columns and labels:
[1] = molecular target: zebrafish Estrogen Receptor (ER1), esr1 (gene 259252) (UniProt P57717); experiment: ATG_zfER1_XSP2: Attagene TRANS-FACTORIAL Multi-Species (XSP2) HepG2 Assay for zebrafish Estrogen Receptor (ER1) (AID 2283816)
Sequence of zebrafish Estrogen Receptor (ER1), esr1 (gene 259252) (P57717 whole entry, looked up, the tested form may be a part): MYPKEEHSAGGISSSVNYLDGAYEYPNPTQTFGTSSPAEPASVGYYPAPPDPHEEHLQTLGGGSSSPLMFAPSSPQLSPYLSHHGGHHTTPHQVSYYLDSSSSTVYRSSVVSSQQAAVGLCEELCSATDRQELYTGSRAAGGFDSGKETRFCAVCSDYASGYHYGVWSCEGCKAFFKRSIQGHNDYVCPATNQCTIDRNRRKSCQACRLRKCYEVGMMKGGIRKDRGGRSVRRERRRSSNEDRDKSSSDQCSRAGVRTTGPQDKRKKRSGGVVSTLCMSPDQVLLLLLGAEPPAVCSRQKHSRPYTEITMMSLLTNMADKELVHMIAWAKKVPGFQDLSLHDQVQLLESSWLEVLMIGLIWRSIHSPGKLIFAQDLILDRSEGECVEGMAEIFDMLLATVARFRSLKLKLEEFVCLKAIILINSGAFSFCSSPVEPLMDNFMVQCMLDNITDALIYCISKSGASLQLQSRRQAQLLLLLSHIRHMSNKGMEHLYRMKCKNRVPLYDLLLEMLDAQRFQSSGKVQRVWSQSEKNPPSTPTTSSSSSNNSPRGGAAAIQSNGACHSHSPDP
Summary of the method: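 HepG2 cells transiently transfected with a GAL4-UAS reporter and a chimeric zebrafish ER1-Gal4 construct, dosed 24 h. Reporter mRNA quantified by RT-PCR, labelling, HpaI digestion and capillary electrophoresis, relative to DMSO.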

[2] = molecular target: chicken Estrogen Receptor (ERa), ESR1 (gene 396099) (UniProt P06212); experiment: ATG_chERa_XSP2: Attagene TRANS-FACTORIAL Multi-Species (XSP2) HepG2 Assay for chicken Estrogen Receptor (ERa) (AID 2283817);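 note: actives raise reporter signal above DMSO so AC50 reflects ER activation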
Sequence of chicken Estrogen Receptor (ERa), ESR1 (gene 396099) (P06212 whole entry, looked up, the tested form may be a part): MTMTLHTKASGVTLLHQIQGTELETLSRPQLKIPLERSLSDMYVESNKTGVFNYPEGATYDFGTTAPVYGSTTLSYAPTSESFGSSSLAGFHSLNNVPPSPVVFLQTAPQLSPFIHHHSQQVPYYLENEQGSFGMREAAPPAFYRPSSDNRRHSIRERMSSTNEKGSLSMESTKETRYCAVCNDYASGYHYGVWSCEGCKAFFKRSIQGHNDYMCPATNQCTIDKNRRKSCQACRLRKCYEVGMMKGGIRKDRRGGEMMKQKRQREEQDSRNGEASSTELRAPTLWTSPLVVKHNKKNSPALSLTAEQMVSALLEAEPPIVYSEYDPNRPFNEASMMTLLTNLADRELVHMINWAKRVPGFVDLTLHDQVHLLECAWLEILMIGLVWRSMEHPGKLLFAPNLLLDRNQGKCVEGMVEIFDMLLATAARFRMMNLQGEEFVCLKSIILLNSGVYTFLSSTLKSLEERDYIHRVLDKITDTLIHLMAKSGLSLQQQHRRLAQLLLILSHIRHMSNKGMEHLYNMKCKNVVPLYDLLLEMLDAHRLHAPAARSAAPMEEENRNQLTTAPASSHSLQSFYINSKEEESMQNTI
Summary of the method: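 HepG2 cells transiently transfected with multiplexed GAL4-UAS reporter units expressing chimeric chicken ERa-Gal4; 24 h compound exposure. Reporter mRNA measured by RT-PCR with 6-FAM labelling, HpaI digestion and capillary electrophoresis; gain-of-signal fitted versus DMSO.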

[3] = tested on: zebrafish Estrogen Receptor (ER2a), gene 317734; experiment: ATG_zfER2a_XSP2: Attagene TRANS-FACTORIAL Multi-Species (XSP2) HepG2 Assay for zebrafish Estrogen Receptor (ER2a) (AID 2283818);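 note: hits raise reporter mRNA so AC50 reflects activation of zebrafish ER2a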
Summary of the method: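 HepG2 cells transiently transfected with GAL4-UAS reporter units and chimeric zebrafish ER2a-Gal4, exposed 24 h; medium contains 3 nM 6-alpha-fluorotestosterone and 1.5 nM norgestrel. Reporter mRNA quantified by RT-PCR, HpaI digestion, capillary electrophoresis; gain versus DMSO.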

[4] = tested on: frog Estrogen Receptor (ER), gene 398734; experiment: ATG_frER1_XSP2: Attagene TRANS-FACTORIAL Multi-Species (XSP2) HepG2 Assay for frog Estrogen Receptor (ER) (AID 2283821);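 note: hits raise reporter mRNA above DMSO baseline so potency means agonist or activator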
Summary of the method: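 HepG2, transient MRTU transfection, chimeric NR-GAL4/UAS reporters; 24 h compound exposure, 24-well. Readout: reporter mRNA via RT-PCR + capillary electrophoresis, fluorescence. Positive fit vs DMSO baseline.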

[5] = ATG_M_19_XSP2: Attagene TRANS-FACTORIAL Multi-Species (XSP2) HepG2 Assay for M32 Transcription Factor (Internal Marker) (AID 2283822)
Summary of the method: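 Internal background marker in a multi-species nuclear receptor TRANS panel: transfected HepG2 cells exposed 24 h, with 3 nM 6-alpha-fluorotestosterone and 1.5 nM norgestrel present. Readout is RT-PCR of reporter transcripts resolved by capillary electrophoresis, gain-of-signal versus DMSO.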

[6] = tested on: zebrafish Estrogen Receptor (ER2b), gene 317733; experiment: ATG_zfER2b_XSP2: Attagene TRANS-FACTORIAL Multi-Species (XSP2) HepG2 Assay for zebrafish Estrogen Receptor (ER2b) (AID 2283823);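 note: fitted upward as reporter gain over DMSO so potency reflects activation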
Summary of the method: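 Read-out: fluorescent reporter mRNA, measured by RT-PCR then capillary electrophoresis after HpaI digestion. HepG2 cells carried transiently transfected multi-reporter TRANS constructs (NR-Gal4 chimeras); 24 h chemical exposure; activity scored upward versus DMSO control.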

[7] = ATG_M_32_XSP2: Attagene TRANS-FACTORIAL Multi-Species (XSP2) HepG2 Assay for M19 Transcription Factor (Internal Marker) (AID 2283826)
Summary of the method: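 HepG2 cells transiently transfected with GAL4-UAS reporter transcription units, dosed with compound for 24 h in presence of 3 nM 6-alpha-fluorotestosterone and 1.5 nM norgestrel; reporter mRNA quantified by RT-PCR, FAM labelling, HpaI digestion and capillary electrophoresis.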

[8] = molecular target: Estrogen receptor (Homo sapiens) (UniProt P03372); experiment: ATG_hERa_XSP2: Attagene TRANS-FACTORIAL Multi-Species (XSP2) HepG2 Assay for human Estrogen Receptor (ERa) (AID 2283827)
Sequence of Estrogen receptor (Homo sapiens) (P03372 whole entry, looked up, the tested form may be a part): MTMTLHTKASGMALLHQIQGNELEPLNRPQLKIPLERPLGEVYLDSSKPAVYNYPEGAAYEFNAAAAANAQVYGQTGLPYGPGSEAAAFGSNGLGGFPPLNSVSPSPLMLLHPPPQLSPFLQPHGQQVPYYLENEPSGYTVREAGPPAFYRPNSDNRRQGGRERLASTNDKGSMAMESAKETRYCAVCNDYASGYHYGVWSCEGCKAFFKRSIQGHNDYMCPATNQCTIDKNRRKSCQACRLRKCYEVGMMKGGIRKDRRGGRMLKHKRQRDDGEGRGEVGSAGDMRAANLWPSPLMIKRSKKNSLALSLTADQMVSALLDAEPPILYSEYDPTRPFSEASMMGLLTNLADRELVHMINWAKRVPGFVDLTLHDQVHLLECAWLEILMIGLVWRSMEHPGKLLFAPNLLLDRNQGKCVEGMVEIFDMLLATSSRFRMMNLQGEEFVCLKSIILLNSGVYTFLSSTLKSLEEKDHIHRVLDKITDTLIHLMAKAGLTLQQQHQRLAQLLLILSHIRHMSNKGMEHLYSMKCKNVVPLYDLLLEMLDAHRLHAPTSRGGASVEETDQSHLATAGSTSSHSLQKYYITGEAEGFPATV
Summary of the method: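 HepG2 cells transiently transfected with multiplexed GAL4-UAS reporters driven by chimeric receptor-Gal4 proteins, dosed 24 h with 3 nM 6-alpha-fluorotestosterone and 1.5 nM norgestrel present. Reporter mRNA by RT-PCR and capillary electrophoresis; gain-of-signal fit versus DMSO.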

[9] = tested on: frog Estrogen Receptor (ER2), gene 100174814; experiment: ATG_frER2_XSP2: Attagene TRANS-FACTORIAL Multi-Species (XSP2) HepG2 Assay for frog Estrogen Receptor (ER2) (AID 2283828)
Summary of the method: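 Human liver HepG2, transient MRTU transfection (TRANS format, exogenous NR–Gal4). 24 h cpd exposure. Total RNA → RT → PCR → FAM label → HpaI cut → CE. Positive direction vs DMSO.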

[10] = molecular target: Peroxisome proliferator-activated receptor gamma (Homo sapiens) (UniProt P37231); experiment: ATG_hPPARg_XSP2: Attagene TRANS-FACTORIAL Multi-Species (XSP2) HepG2 Assay for human Peroxisome Proliferator-activated Receptor gamma (PPARg) (AID 2283829);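 note: actives raise reporter mRNA above DMSO so AC50 reflects PPARg activation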
Sequence of Peroxisome proliferator-activated receptor gamma (Homo sapiens) (P37231 whole entry, looked up, the tested form may be a part): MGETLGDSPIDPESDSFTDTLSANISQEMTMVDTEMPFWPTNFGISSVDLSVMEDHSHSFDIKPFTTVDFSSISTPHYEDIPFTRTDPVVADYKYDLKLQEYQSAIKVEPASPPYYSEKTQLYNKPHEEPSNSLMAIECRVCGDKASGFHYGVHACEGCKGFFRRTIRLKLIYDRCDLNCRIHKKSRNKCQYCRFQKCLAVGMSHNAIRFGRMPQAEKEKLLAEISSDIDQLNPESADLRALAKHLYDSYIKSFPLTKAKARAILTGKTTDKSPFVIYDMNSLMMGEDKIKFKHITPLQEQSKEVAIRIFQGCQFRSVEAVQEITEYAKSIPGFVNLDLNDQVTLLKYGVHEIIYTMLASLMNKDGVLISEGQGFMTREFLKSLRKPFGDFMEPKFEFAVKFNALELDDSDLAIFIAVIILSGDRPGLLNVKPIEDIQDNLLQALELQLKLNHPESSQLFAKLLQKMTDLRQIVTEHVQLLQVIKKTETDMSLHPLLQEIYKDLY
Summary of the method: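 HepG2 cells transiently transfected with multiplexed GAL4-UAS reporter units for chimeric NR-Gal4 receptors, dosed 24 h. Reporter mRNA quantified by RT-PCR, 6-FAM labeling, HpaI digestion and capillary electrophoresis; gain-of-signal fitted against DMSO baseline.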

[11] = molecular target: mouse Peroxisome Proliferator-activated Receptor gamma (PPARg), Pparg (gene 19016) (UniProt P37238); experiment: ATG_mPPARg_XSP2: Attagene TRANS-FACTORIAL Multi-Species (XSP2) HepG2 Assay for mouse Peroxisome Proliferator-activated Receptor gamma (PPARg) (AID 2283830);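 note: hits are gains in reporter mRNA above DMSO so AC50 marks activation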
Sequence of mouse Peroxisome Proliferator-activated Receptor gamma (PPARg), Pparg (gene 19016) (P37238 whole entry, looked up, the tested form may be a part): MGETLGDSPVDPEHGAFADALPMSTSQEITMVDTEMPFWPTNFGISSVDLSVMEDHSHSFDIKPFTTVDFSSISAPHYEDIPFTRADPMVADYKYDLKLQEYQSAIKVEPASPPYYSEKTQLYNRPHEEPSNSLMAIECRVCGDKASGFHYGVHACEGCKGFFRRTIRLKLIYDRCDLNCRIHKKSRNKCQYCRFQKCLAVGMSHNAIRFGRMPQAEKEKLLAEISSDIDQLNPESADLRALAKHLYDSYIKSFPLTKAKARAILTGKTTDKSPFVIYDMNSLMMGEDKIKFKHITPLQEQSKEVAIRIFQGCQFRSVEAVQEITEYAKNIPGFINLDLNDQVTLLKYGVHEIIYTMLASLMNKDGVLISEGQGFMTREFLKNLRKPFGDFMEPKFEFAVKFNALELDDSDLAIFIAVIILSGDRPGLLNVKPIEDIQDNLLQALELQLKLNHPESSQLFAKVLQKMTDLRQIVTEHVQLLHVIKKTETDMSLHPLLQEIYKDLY
Summary of the method: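 HepG2 cells transiently transfected with GAL4-UAS reporter units for chimeric NR-Gal4 proteins including mouse PPARg, exposed 24 h; medium contained 3 nM 6-alpha-fluorotestosterone and 1.5 nM norgestrel. Reporter mRNA quantified by RT-PCR, HpaI digestion and capillary electrophoresis, vs DMSO.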

[12] = molecular target: Nuclear receptor subfamily 1 group I member 2 (Mus musculus) (UniProt O54915); experiment: ATG_mPXR_XSP2: Attagene TRANS-FACTORIAL Multi-Species (XSP1) HepG2 Assay for mouse Pregnane X Receptor (PXR) (AID 2283831)
Sequence of Nuclear receptor subfamily 1 group I member 2 (Mus musculus) (O54915 whole entry, looked up, the tested form may be a part): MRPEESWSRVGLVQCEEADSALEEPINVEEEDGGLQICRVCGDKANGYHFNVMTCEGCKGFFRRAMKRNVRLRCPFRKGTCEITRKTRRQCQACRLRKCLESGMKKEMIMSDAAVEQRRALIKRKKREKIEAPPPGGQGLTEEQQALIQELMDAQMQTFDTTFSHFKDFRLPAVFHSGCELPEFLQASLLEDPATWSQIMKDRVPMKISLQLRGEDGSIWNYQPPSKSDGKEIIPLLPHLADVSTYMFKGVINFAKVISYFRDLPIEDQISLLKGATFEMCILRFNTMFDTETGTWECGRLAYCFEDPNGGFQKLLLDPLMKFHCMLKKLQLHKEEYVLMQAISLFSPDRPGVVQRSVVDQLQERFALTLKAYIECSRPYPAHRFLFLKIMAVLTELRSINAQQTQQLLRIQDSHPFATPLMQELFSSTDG
Summary of the method: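 HepG2 cells transiently transfected with GAL4-UAS reporter units expressing chimeric NR-GAL4 proteins; reporter mRNA measured 24 h after dosing by RT-PCR with 6-FAM labelling and capillary electrophoresis, gain of signal relative to DMSO.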

[13] = molecular target: zebrafish Thyroid Hormone Receptor alpha (TRa), thraa (gene 30670) (UniProt Q98867); experiment: ATG_zfTRa_XSP2: Attagene TRANS-FACTORIAL Multi-Species (XSP1) HepG2 Assay for zebrafish Thyroid Hormone Receptor alpha (TRa) (AID 2283832);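 note: actives raise zebrafish TRa-Gal4 reporter transcript above DMSO baseline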
Sequence of zebrafish Thyroid Hormone Receptor alpha (TRa), thraa (gene 30670) (Q98867 whole entry, looked up, the tested form may be a part): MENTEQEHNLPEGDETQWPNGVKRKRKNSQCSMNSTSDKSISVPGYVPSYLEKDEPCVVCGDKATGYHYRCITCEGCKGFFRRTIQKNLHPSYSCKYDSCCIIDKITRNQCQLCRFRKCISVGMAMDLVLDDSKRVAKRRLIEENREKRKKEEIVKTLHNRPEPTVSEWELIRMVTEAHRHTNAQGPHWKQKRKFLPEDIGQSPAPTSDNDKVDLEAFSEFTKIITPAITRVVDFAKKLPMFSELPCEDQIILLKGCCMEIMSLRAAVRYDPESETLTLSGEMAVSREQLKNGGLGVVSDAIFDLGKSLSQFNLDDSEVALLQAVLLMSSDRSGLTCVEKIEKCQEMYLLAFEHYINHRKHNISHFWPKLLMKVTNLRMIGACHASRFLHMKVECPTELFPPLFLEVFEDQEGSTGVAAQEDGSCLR
Summary of the method: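 HepG2 transiently transfected with GAL4-UAS reporter units and chimeric zebrafish TRa-Gal4; reporter mRNA quantified after 24 h dosing by RT-PCR, HpaI digestion and capillary electrophoresis fluorescence. Gain of signal vs DMSO; XSP2 medium contains 3 nM 6-alpha-fluorotestosterone, 1.5 nM norgestrel.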

[14] = tested on: zebrafish Peroxisome Proliferator-activated Receptor gamma (PPARg), gene 557037; experiment: ATG_zfPPARg_XSP2: Attagene TRANS-FACTORIAL Multi-Species (XSP2) HepG2 Assay for zebrafish Peroxisome Proliferator-activated Receptor gamma (PPARg) (AID 2283833);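 note: actives increase reporter signal over DMSO so AC50 reflects activation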
Summary of the method: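 HepG2 cells transiently transfected with GAL4-UAS reporter units expressing a zebrafish PPARg–GAL4 chimera; compound exposure 24 h. Reporter mRNA quantified by RT-PCR with fluorescent labelling and capillary electrophoresis; gain of signal fitted relative to DMSO baseline.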

[15] = tested on: turtle Thyroid Hormone Receptor, alpha (TRa), gene 101949057; experiment: ATG_trTRa_XSP2: Attagene TRANS-FACTORIAL Multi-Species (XSP1) HepG2 Assay for turtle Thyroid Hormone Receptor, alpha (TRa) (AID 2283834);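 note: hits raise reporter mRNA over the DMSO baseline so AC50 marks activators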
Summary of the method: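 HepG2 cells transiently transfected with multiplexed GAL4-UAS reporter units expressing chimeric NR-Gal4 proteins were dosed for 24 hours. Reporter mRNA was quantified by RT-PCR with 6-FAM labelling and capillary electrophoresis, gain of signal scored against DMSO.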

[16] = molecular target: zebrafish Thyroid Hormone Receptor beta (TRb), thrb (gene 30607) (UniProt Q9PVE4); experiment: ATG_zfTRb_XSP2: Attagene TRANS-FACTORIAL Multi-Species (XSP1) HepG2 Assay for zebrafish Thyroid Hormone Receptor beta (TRb) (AID 2283836);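 for AC50: potency for induction of reporter signal above DMSO so agonist direction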
Sequence of zebrafish Thyroid Hormone Receptor beta (TRb), thrb (gene 30607) (Q9PVE4 whole entry, looked up, the tested form may be a part): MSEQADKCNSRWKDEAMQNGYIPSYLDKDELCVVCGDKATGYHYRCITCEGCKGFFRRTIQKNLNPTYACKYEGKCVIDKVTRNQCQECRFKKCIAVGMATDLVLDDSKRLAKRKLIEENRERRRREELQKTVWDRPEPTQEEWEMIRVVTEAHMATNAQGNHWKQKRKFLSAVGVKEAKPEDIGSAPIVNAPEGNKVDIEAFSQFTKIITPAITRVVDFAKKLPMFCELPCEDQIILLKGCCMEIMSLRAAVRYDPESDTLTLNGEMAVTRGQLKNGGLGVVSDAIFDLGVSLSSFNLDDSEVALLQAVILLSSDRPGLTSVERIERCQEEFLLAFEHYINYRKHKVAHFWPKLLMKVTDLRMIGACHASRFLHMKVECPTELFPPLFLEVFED
Summary of the method: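 HepG2 cells transiently transfected with chimeric zebrafish TRb-GAL4 reporter units, dosed 24 h with 3 nM 6-alpha-fluorotestosterone and 1.5 nM norgestrel present. Reporter mRNA quantified by RT-PCR and capillary electrophoresis; gain fitted against DMSO.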

[17] = ATG_M_61_XSP2: Attagene TRANS-FACTORIAL Multi-Species (XSP2) HepG2 Assay for M61 Transcription Factor (Internal Marker) (AID 2283835; active = hit-call score of the fitted dose curve at least 0.9, where 1 is the maximum; inactive = score below 0.9;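 note: active means a rise in signal above the DMSO baseline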)
Summary of the method: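 HepG2 cells transiently transfected with multiple GAL4-UAS reporter units; 3 nM 6-alpha-fluorotestosterone and 1.5 nM norgestrel present to stimulate androgen receptor. After 24 h compound exposure, reporter mRNA measured by RT-PCR and capillary electrophoresis fluorescence, gain-of-signal versus DMSO baseline.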

[18] = tested on: turtle Androgen Receptor (AR), gene 101947425; experiment: ATG_trAR_XSP2: Attagene TRANS-FACTORIAL Multi-Species (XSP2) HepG2 Assay for turtle Androgen Receptor (AR) (AID 2283815)
Summary of the method: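 HepG2 cells transiently transfected with GAL4-UAS reporter units for chimeric NR-Gal4 receptors; 24 h dosing in presence of 3 nM 6-alpha-fluorotestosterone and 1.5 nM norgestrel. Reporter mRNA by RT-PCR and capillary electrophoresis, gain of signal versus DMSO.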

[19] = tested on: chicken Androgen Receptor (AR), gene 422165; experiment: ATG_chAR_XSP2: Attagene TRANS-FACTORIAL Multi-Species (XSP2) HepG2 Assay for chicken Androgen Receptor (AR) (AID 2283819);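 note: hits raise reporter mRNA above DMSO so potency is for activation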
Summary of the method: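 HepG2 cells transiently transfected with chicken AR–GAL4 chimeric reporter constructs, stimulated with 3 nM 6-alpha-fluorotestosterone plus 1.5 nM norgestrel, dosed 24 h. Reporter mRNA quantified by RT-PCR and capillary electrophoresis; gain of signal fitted versus DMSO.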

Measured: AC50

Nc1c(Cl)cc([N+](=O)[O-])cc1Cl
active: [2] 26.8 µM | [6] 25.3 µM and 49.6 µM | [8] 10.9 µM and 17.4 µM | [10] 25.7 µM and 34.9 µM | [11] 11.9 µM and 41.8 µM | [12] 10.8 µM and 9.9 µM | [15] 23.6 µM and 29.8 µM | [16] 48.3 µM
inactive: [1] | [2] | [3] | [4] | [5] | [7] | [9] | [13] | [14] | [16]

CCC(CC)Nc1c([N+](=O)[O-])cc(C)c(C)c1[N+](=O)[O-]
inactive: [1] | [3] | [7] | [10] | [11] | [13] | [14] | [15] | [17] | [16]
active: [1] 7.37 µM | [2] 5.63 µM and 4.3 µM | [4] 3.96 µM and 5.7 µM | [6] 18.1 µM and 7.12 µM | [9] 8.22 µM and 4.99 µM | [12] 266 nM and 269 nM

CCC(=O)Nc1ccc(Cl)c(Cl)c1
active: [4] 38 µM | [6] 170 µM | [10] 27.2 µM | [11] 39.7 µM | [12] 27.6 µM and 24.3 µM
inactive: [1] | [2] | [3] | [4] | [6] | [9] | [11] | [13] | [14] | [15] | [17] | [16]

CCc1cccc(C)c1N(C(=O)CCl)C(C)COC (centres undefined)
active: [10] 55.8 µM | [11] 27.3 µM | [12] 3.96 µM
not listed: [3] | [4] | [5] | [8] | [15]
inactive: all other assays above

CCCOCC(=Nc1ccc(Cl)cc1C(F)(F)F)n1ccnc1
active: [6] 39.8 µM | [10] 0.909 µM | [11] 1.28 µM | [12] 9.9 µM
not listed: [5] | [8] | [15] | [18] | [19]
inactive: all other assays above
